# Measured values as given in PubChem BioAssay (NCATS).
# For some of these results: Results with a measured potency or affinity are listed apart. The source made the active and inactive calls. The call rests on the fitted dose curve.
# Conditions: Ebola virus entry assay, green fluorescence channel
row,Structure (SMILES),outcome
1,Nc1nc(/C(=C/CC(=O)O)C(=O)N[C@@H]2C(=O)N3C(C(=O)O)=CCS[C@H]23)cs1,inactive
2,Nc1ccn([C@@H]2CS[C@H](CO)O2)c(=O)n1,inactive
3,CCOC(=O)C1=C[C@@H](OC(CC)CC)[C@H](NC(C)=O)[C@@H](N)C1,inactive
4,NC(=O)CC[C@@H]1NC(=O)[C@H](Cc2ccccc2)NC(=O)[C@H](Cc2ccc(O)cc2)NC(=O)[C@@H](N)CSSC[C@@H](C(=O)N2CCC[C@H]2C(=O)N[C@@H](CCCN=C(N)N)C(=O)NCC(N)=O)NC(=O)[C@H](CC(N)=O)NC1=O,inactive
5,CCOC(=O)C1=C(COCCN)NC(C)=C(C(=O)OC)C1c1ccccc1Cl (stereo not drawn),inactive
6,Cc1onc(-c2ccccc2)c1C(=O)N[C@@H]1C(=O)N2[C@@H](C(=O)O)C(C)(C)S[C@@H]12,inactive
7,CC(C)C[C@H](CN)CC(=O)O,inactive
8,O=P1(N(CCCl)CCCl)NCCCO1 (stereo not drawn),inactive
9,CCCC(C)(COC(N)=O)COC(N)=O,inactive
10,CO[C@@]1(NC(=O)Cc2cccs2)C(=O)N2C(C(=O)O)=C(COC(N)=O)CS[C@@H]21,inactive
11,Nc1nc2[nH]cc(CCc3ccc(C(=O)N[C@@H](CCC(=O)O)C(=O)O)cc3)c2c(=O)[nH]1,inactive
12,O=P(O)(O)C(O)(Cn1ccnc1)P(=O)(O)O,inactive
13,CC1(C)S[C@@H]2[C@H](NC(=O)[C@H](N)c3ccc(O)cc3)C(=O)N2[C@H]1C(=O)O,inactive
14,C[C@](O)(CS(=O)(=O)c1ccc(F)cc1)C(=O)Nc1ccc(C#N)c(C(F)(F)F)c1,inactive
15,NC[C@H]1O[C@H](O[C@H]2[C@H](O)[C@@H](O[C@H]3O[C@H](CO)[C@@H](O)[C@H](N)[C@H]3O)[C@H](N)C[C@@H]2N)[C@H](O)[C@@H](O)[C@@H]1O,inactive
16,CC(=O)N1CCN(c2ccc(OC[C@H]3CO[C@](Cn4ccnc4)(c4ccc(Cl)cc4Cl)O3)cc2)CC1,inactive

row,Structure (SMILES),outcome
1,CCCc1nc(C(C)(C)O)c(C(=O)OCc2oc(=O)oc2C)n1Cc1ccc(-c2ccccc2-c2nn[nH]n2)cc1,inactive
2,O=C1CN=C(c2ccccc2)c2cc([N+](=O)[O-])ccc2N1,inactive
3,CSCC[C@H](NC(=O)[C@H](Cc1ccc(OS(=O)(=O)O)cc1)NC(=O)[C@@H](N)CC(=O)O)C(=O)NCC(=O)N[C@@H](Cc1c[nH]c2ccccc12)C(=O)N[C@@H](CCSC)C(=O)N[C@@H](CC(=O)O)C(=O)N[C@@H](Cc1ccccc1)C(N)=O,inactive
4,Nc1ccn(C[C@@H](CO)OCP(=O)(O)O)c(=O)n1,inactive
5,COc1cc([C@@H]2c3cc4c(cc3[C@@H](O[C@@H]3O[C@@H]5CO[C@@H](C)O[C@H]5[C@H](O)[C@H]3O)[C@H]3COC(=O)[C@H]23)OCO4)cc(OC)c1O,inactive
6,O=c1[nH]c(=O)n([C@H]2C[C@H](O)[C@@H](CO)O2)cc1F,inactive
7,CCOc1cc(CC(=O)N[C@@H](CC(C)C)c2ccccc2N2CCCCC2)ccc1C(=O)O,inactive
8,CCOC(=O)[C@H](CCc1ccccc1)N[C@@H](C)C(=O)N1[C@H](C(=O)O)C[C@H]2CCCC[C@@H]21,inactive
9,CCCCCN(C)CCC(O)(P(=O)(O)O)P(=O)(O)O,inactive
10,CC(C)C[C@H]1C(=O)N2CCC[C@H]2[C@]2(O)O[C@](NC(=O)[C@@H]3C=C4c5cccc6[nH]c(Br)c(c56)C[C@H]4N(C)C3)(C(C)C)C(=O)N12,inactive
11,CCC1=C(C)CN(C(=O)NCCc2ccc(S(=O)(=O)NC(=O)NC3CCC(C)CC3)cc2)C1=O (stereo not drawn),inactive
12,CN1C[C@H](C(=O)N[C@]2(C)O[C@@]3(O)[C@@H]4CCCN4C(=O)[C@H](Cc4ccccc4)N3C2=O)C=C2c3cccc4[nH]cc(c34)C[C@H]21,inactive
13,CN=C1CN(O)C(c2ccccc2)=c2cc(Cl)ccc2=N1,inactive
14,C[C@]1(O)CC[C@H]2[C@@H]3CCC4=CC(=O)CC[C@]4(C)[C@@]3(F)[C@@H](O)C[C@@]21C,inactive
15,CC(O)(P(=O)(O)O)P(=O)(O)O,inactive

# Conditions: Ebola virus entry assay, ratio channel readout
Structure (SMILES),outcome,AC50
C[C@H](CS)C(=O)N1CCC[C@H]1C(=O)O,inactive,–
Nc1nc(/C(=C/CC(=O)O)C(=O)N[C@@H]2C(=O)N3C(C(=O)O)=CCS[C@H]23)cs1,inactive,–
Nc1ccn([C@@H]2CS[C@H](CO)O2)c(=O)n1,inactive,–
CCOC(=O)C1=C[C@@H](OC(CC)CC)[C@H](NC(C)=O)[C@@H](N)C1,inactive,–
CCOC(=O)C1=C(COCCN)NC(C)=C(C(=O)OC)C1c1ccccc1Cl (stereo not drawn),inactive,–
CC(C)C[C@H](CN)CC(=O)O,inactive,–
N[C@@H](Cc1cc(I)c(Oc2ccc(O)c(I)c2)c(I)c1)C(=O)O,inactive,–
CCCC(C)(COC(N)=O)COC(N)=O,inactive,–
CO[C@@]1(NC(=O)Cc2cccs2)C(=O)N2C(C(=O)O)=C(COC(N)=O)CS[C@@H]21,inactive,–
COc1cccc2c1C(=O)c1c(O)c3c(c(O)c1C2=O)C[C@@](O)(C(C)=O)C[C@H]3O[C@H]1C[C@H](N)[C@H](O)[C@H](C)O1,–,5.63 µM (active)
Nc1nc2[nH]cc(CCc3ccc(C(=O)N[C@@H](CCC(=O)O)C(=O)O)cc3)c2c(=O)[nH]1,inactive,–
O=P(O)(O)C(O)(Cn1ccnc1)P(=O)(O)O,inactive,–
O=C1[O][Bi][O]c2ccccc21,inactive,–
C[C@](O)(CS(=O)(=O)c1ccc(F)cc1)C(=O)Nc1ccc(C#N)c(C(F)(F)F)c1,inactive,–
CC(=O)N1CCN(c2ccc(OC[C@H]3CO[C@](Cn4ccnc4)(c4ccc(Cl)cc4Cl)O3)cc2)CC1,inactive,–
O=C1CN=C(c2ccccc2)c2cc([N+](=O)[O-])ccc2N1,inactive,–
CC(C=CC1=C(C)CCCC1(C)C)=CC=CC(C)=CC(=O)O,inactive,–
Nc1ccn(C[C@@H](CO)OCP(=O)(O)O)c(=O)n1,inactive,–
CCOc1cc(CC(=O)N[C@@H](CC(C)C)c2ccccc2N2CCCCC2)ccc1C(=O)O,inactive,–
CCOC(=O)[C@H](CCc1ccccc1)N[C@@H](C)C(=O)N1[C@H](C(=O)O)C[C@H]2CCCC[C@@H]21,inactive,–
CC(C)C[C@H]1C(=O)N2CCC[C@H]2[C@]2(O)O[C@](NC(=O)[C@@H]3C=C4c5cccc6[nH]c(Br)c(c56)C[C@H]4N(C)C3)(C(C)C)C(=O)N12,inactive,–
NC(=O)COCCN1CCN(C(c2ccccc2)c2ccc(Cl)cc2)CC1 (stereo not drawn),inactive,–
CC(=O)S[C@@H]1CC2=CC(=O)CC[C@]2(C)[C@H]2CC[C@@]3(C)[C@@H](CC[C@@]34CCC(=O)O4)[C@H]12,inactive,–
CCC1=C(C)CN(C(=O)NCCc2ccc(S(=O)(=O)NC(=O)NC3CCC(C)CC3)cc2)C1=O (stereo not drawn),inactive,–
CN1C[C@H](C(=O)N[C@]2(C)O[C@@]3(O)[C@@H]4CCCN4C(=O)[C@H](Cc4ccccc4)N3C2=O)C=C2c3cccc4[nH]cc(c34)C[C@H]21,inactive,–
CN=C1CN(O)C(c2ccccc2)=c2cc(Cl)ccc2=N1,inactive,–
C[C@]1(O)CC[C@H]2[C@@H]3CCC4=CC(=O)CC[C@]4(C)[C@@]3(F)[C@@H](O)C[C@@]21C,inactive,–
